Inconclusive results are not listed. A number with no mark means an inactive call. Calls follow the shape of the dose curve; as a rule, active = well fitted activation curve with a large enough effect; inconclusive = small, poorly fitted or top-dose-only effect; inactive = no such curve, though single readings can be large or run the other way.
Test: qHTS assay for re-activators of p53 using a Luc reporter: Hit Validation with no p53 Expressed; also: 0% is about no effect
Details: p53-null cells, luciferase reporter counter-screen; series mostly up to 46.1 µM; activity change, positive = activation: at the top concentration
How it was run: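 Without p53 expression, cells (1000/well, Opti-MEM + 10% FBS) were exposed 24 h at 37 deg C to compounds in a 1:5 series from 10 mM stock (top 46.1 µM in well). Luminescent signal read 10 min after Amplite addition; actives flag unspecific activation.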

| Compound | activity change, positive = activation [%] |
| --- | --- |
| O=C(Nc1ncc(Cc2ccccc2)s1)c1cccs1 | 50.1 |
| Cc1ccc(CCc2nnc(SCC(=O)Nc3cccc(Cl)c3)n2-c2ccccc2)o1 | -44.2 |
| Cc1ccc(NC(=O)Nc2ccccc2)c(Br)c1 | -27.1 |
| COc1cccc(C2(c3cccc(OC)c3)CC2C(=O)Nc2cccc3ccccc23)c1 (stereo not given) | -32.5 |
| CS(=O)(=O)n1nc(-c2ccccc2)nc1NCc1ccco1 | 6.95 |
| COc1ccc(C(=O)N=c2nc3ccccn3s2)cc1 | 7.05 |
| CCOc1ccc2c(c1)C(=NNC(=O)c1ccncc1)c1cc(OCC)ccc1-2 | -13 |
| Cc1cc(NC(=O)c2ccc3nccnc3c2)ccc1Br | -28.8 |
| CC(C)(C)Nc1ncnc2c1cnn2-c1ccccc1 | 24.1 |
| COc1ccc(N2C(=O)CC(Cc3ccc(Br)cc3)C2=O)cc1 (stereo not given) | -57.2 |
| c1ccc(-c2cn3c(n2)SCC3)cc1 | -24.5 |
| O=C1c2cccc3cc([N+](=O)[O-])cc(c23)C(=O)N1CCN1CCCC1 | -32.6 |
| OCCNc1nc(NCc2ccccc2)c2ccccc2n1 | 26.2 |
| CCOc1ccc(OCCSc2nc3ccccc3n2CC(=O)O)cc1 | -31 |
| C(=N\Nc1nc2ccccc2s1)/c1ccc2c(c1)OCO2 | 9.11 |
| COCCCN=C(c1ccco1)n1c(=S)nc(-c2ccco2)n(CCCOC)c1=S | 6.18 |
| CCN1CCN(Cc2ccc(NC(=O)Nc3ccccc3)cc2)CC1 | -19.7 |
| CCCCNC(=S)N(Cc1c(C)noc1C)c1ccccc1 | -13 |
| Cc1ccc(C(=O)Nc2nnc(SCC(=O)N3CCCc4ccccc43)s2)cc1 | -62.4 |
| C/C(=N\NC(=O)c1ccc(F)cc1)c1ccccn1 | 11.7 |

From PubChem BioAssay AID624331 (National Center for Advancing Translational Sciences (NCATS), 2012)
